Morphology score and SARS-CoV-2 infection rate data for 32 compounds are collected here from the supplement of paper PMC13380429.

Each structure is given as a SMILES string.

Assay [1] deals with Vero E6 infected with SARS-CoV-2. Briefly: morphology score (similarity to uninfected cells); higher = more like uninfected cells. The following applies: 24 h.
Assay [2] has the same test system. Briefly: SARS-CoV-2 infection rate relative to infected DMSO; higher = more infection, active = 60 or less. The conditions noted are these: 24 h.

The compound `NC(N)=O` [urea] (10 µM) returned a morphology score in assay [1] of -0.168. Also, in assay [2], the SARS-CoV-2 infection rate is 114% (inactive).

In assay [1], `CCCCN(Cc1ccc(C(=O)NO)cc1)C(=O)Nc1ccccc1` [nexturastat-A] (0.833333 µM) yielded a morphology score of 0.112. Besides, in assay [2], the SARS-CoV-2 infection rate is 105% (inactive).

`CCCc1ncc(C[n+]2ccccc2C)c(N)n1` [amprolium] (10 µM) displayed a morphology score in assay [1] of -0.0897. Further, in assay [2], the SARS-CoV-2 infection rate was 104% (inactive).

In assay [1], `Nc1ccc(C(=O)NCC(=O)O)cc1` [4-aminohippuric-acid] (10 µM) displayed a morphology score of -0.0582. Also, the SARS-CoV-2 infection rate in assay [2] was 108% (inactive).

In turn, `O=S(=O)(F)Cc1ccccc1` [phenylmethylsulfonyl-fluoride] (10 µM) returned a morphology score in assay [1] of 0.191. Further, the SARS-CoV-2 infection rate in assay [2] was 95% (inactive).

Take `N#Cc1c(N)nc(SCC(N)=O)c(C#N)c1-c1ccc(OCC2CC2)cc1` (10 µM): in assay [1], the morphology score was -0.0282. For the same compound, in assay [2], the SARS-CoV-2 infection rate was 108% (inactive).

As for `Nc1ccn(C[C@@H](CO)OCP(=O)(O)O)c(=O)n1` [cidofovir] (10 µM), the morphology score in assay [1] stood at 0.0279. In addition, the SARS-CoV-2 infection rate in assay [2] is 108% (inactive).

Take `O=C(c1ccc(/C=C/c2n[nH]c3ccccc23)cc1)N1CCNCC1` (10 µM): the morphology score in assay [1] is 0.964. In addition, the SARS-CoV-2 infection rate in assay [2] was 94.5% (inactive).

Turning to `Nc1cc2c3ccccc3ccc2c2ccccc12` [6-aminochrysene] (10 µM), in assay [1], the morphology score was 0.144. For the same compound, the SARS-CoV-2 infection rate in assay [2] was 101% (inactive).

On to `CC(C)(C)c1ccc(S(=O)(=O)Nc2ccc(Cl)cc2C(=O)c2cc[n+]([O-])cc2)cc1` [vercirnon] (10 µM), for which the morphology score in assay [1] was 0.0488. Also, in assay [2], the SARS-CoV-2 infection rate was 98.5% (inactive).

Turning to `CCOC(=O)C1=C(C)NC(C)=C(C(=O)OC)C1c1cccc(Cl)c1Cl` (centres undefined) [felodipine] (10 µM), the morphology score in assay [1] came out at 0.224. For the same compound, the SARS-CoV-2 infection rate in assay [2] was 112% (inactive).

Regarding `CCOCCn1c(N2CCCN(C)CC2)nc2ccccc21` [emedastine] (10 µM), the morphology score in assay [1] is 0.137. In assay [2], the SARS-CoV-2 infection rate is 100% (inactive).

In assay [1], `CNC(=N)NCCC[C@H](N)C(=O)O` [targinine] (10 µM) gave a morphology score of 0.0428. In addition, in assay [2], the SARS-CoV-2 infection rate was 106% (inactive).

`CC(=O)Nc1ccc(OC[C@](C)(O)C(=O)Nc2ccc([N+](=O)[O-])c(C(F)(F)F)c2)cc1` [andarine] (10 µM): the morphology score in assay [1] was -0.0126. In assay [2], the SARS-CoV-2 infection rate is 116% (inactive).

With `Nc1ccn([C@H]2CC[C@@H](CO)O2)c(=O)n1` [zalcitabine] (10 µM), the morphology score in assay [1] turned out to be 0.0931. Moreover, the SARS-CoV-2 infection rate in assay [2] is 104% (inactive).

In assay [1], `COc1cccc2c1c(O)c(C(=O)N(C)c1ccc(C(F)(F)F)cc1)c(=O)n2C` [tasquinimod] (10 µM) gave a morphology score of 0.168. For the same compound, the SARS-CoV-2 infection rate in assay [2] was 92% (inactive).

`CCCCc1ccc(C(N)=O)nc1` [bupicomide] (10 µM) returned a morphology score in assay [1] of -0.191. In assay [2], the SARS-CoV-2 infection rate was 102% (inactive).

Compound `O=C1NCCN1CCN1CCC(c2cn(-c3ccc(F)cc3)c3ccc(Cl)cc23)CC1` [sertindole] (0.833333 µM) registered a morphology score in assay [1] of -0.0791. Further, the SARS-CoV-2 infection rate in assay [2] was 106% (inactive).

For `CC(ONC(=O)c1cc(C(F)(F)F)cc(C(F)(F)F)c1)C(=O)Nc1ccc(Cl)cc1` (centres undefined) (10 µM), in assay [1], the morphology score came out at 0.227. Besides, the SARS-CoV-2 infection rate in assay [2] was 89.5% (inactive).

In assay [1], `c1ccc(CCNc2nc(-c3ccccc3)cs2)cc1` [fanetizole] (10 µM) yielded a morphology score of -0.0158. In addition, in assay [2], the SARS-CoV-2 infection rate is 99.5% (inactive).

In the case of `CN[C@@H]1[C@@H](O[C@H]2O[C@H](CO)[C@@H](N)[C@H](O)[C@H]2O)O[C@H]2C[C@@H](N)[C@@H](O[C@H]3[C@H](O)[C@@H](O)[C@H](N)C[C@@H]3N)O[C@@H]2[C@@H]1O` [apramycin] (10 µM), the morphology score in assay [1] was 0.0655. Moreover, the SARS-CoV-2 infection rate in assay [2] was 98% (inactive).

On to `Cc1cccc(NC(=O)N[C@@H]2N=C(c3ccccc3)c3ccccc3N(C)C2=O)c1` (10 µM), for which, in assay [1], the morphology score amounted to 0.0212. Besides, the SARS-CoV-2 infection rate in assay [2] was 106% (inactive).

In assay [1], `N#Cc1c(N)nc(SCc2ncc[nH]2)c(C#N)c1-c1ccc(O)cc1` (10 µM) registered a morphology score of -0.0242. In assay [2], the SARS-CoV-2 infection rate was 108% (inactive).

Turning to `c1ccc(N2CCN(CCCOc3ccc4c(c3)OCO4)CC2)cc1` (10 µM), in assay [1], the morphology score worked out at 0.0822. Also, the SARS-CoV-2 infection rate in assay [2] is 101% (inactive).

As to `O=c1c(O)c(-c2ccc(O)cc2O)oc2cc(O)cc(O)c12` [morin] (10 µM), in assay [1], the morphology score is 0.0742. The SARS-CoV-2 infection rate in assay [2] is 108% (inactive).

In turn, `CSc1ccc2c(c1)N(CCC1CCCCN1C)c1ccccc1S2` (centres undefined) [thioridazine] (0.833333 µM) gave a morphology score in assay [1] of 0.304. Moreover, the SARS-CoV-2 infection rate in assay [2] is 109% (inactive).

`CO[C@H]1CC=C2CCN3CCC4=C(CC(=O)OC4)[C@]23C1` (10 µM) came in with a morphology score in assay [1] of 0.059. In addition, in assay [2], the SARS-CoV-2 infection rate was 106% (inactive).

On to `OC(CNCC(O)C1CCc2cc(F)ccc2O1)C1CCc2cc(F)ccc2O1` (centres undefined) [nebivolol] (10 µM), for which the morphology score in assay [1] came out at 0.0502. Moreover, the SARS-CoV-2 infection rate in assay [2] is 108% (inactive).

Consider `CCC1(CC)C(=O)NC(=O)N(C)C1=O` [metharbital] (10 µM), for which the morphology score in assay [1] worked out at 0.221. Besides, the SARS-CoV-2 infection rate in assay [2] was 91.5% (inactive).

In assay [1], `CN(C)CCOC(=O)COc1ccc(Cl)cc1` [meclofenoxate] (10 µM) came in with a morphology score of -0.0664. For the same compound, the SARS-CoV-2 infection rate in assay [2] was 90.5% (inactive).

Regarding `COc1cc(O)c(C(=O)c2ccccc2)cc1S(=O)(=O)O` [sulisobenzone] (10 µM), the morphology score in assay [1] was -0.0207. Further, the SARS-CoV-2 infection rate in assay [2] is 109% (inactive).

In assay [1], `COc1cc2c(NC3CCN(CC4CCCCC4)CC3)nc(N3CCCN(C(C)C)CC3)nc2cc1OCCCN1CCCCC1` (0.833333 µM) gave a morphology score of 0.165. Besides, the SARS-CoV-2 infection rate in assay [2] is 92% (inactive).
